Assay results taken from the supplement of paper PMC3334620.
Whole data set: some 33,000 sequences, median “E-score (-0.5 to 0.5)” near -0.043, cut for the highest 2% near 0.37. For the sample, the highest values were picked, then their nearest neighbours and some sequences at random.

molecular target: T1, Upc2 (UniProt Q12151); assay: PBM E-score (8-mer binding enrichment) (E-score (-0.5 to 0.5)); higher = stronger / more preferred TF binding; details: protein concentration: 200 nM; construct: GST-full length
T1 sequence: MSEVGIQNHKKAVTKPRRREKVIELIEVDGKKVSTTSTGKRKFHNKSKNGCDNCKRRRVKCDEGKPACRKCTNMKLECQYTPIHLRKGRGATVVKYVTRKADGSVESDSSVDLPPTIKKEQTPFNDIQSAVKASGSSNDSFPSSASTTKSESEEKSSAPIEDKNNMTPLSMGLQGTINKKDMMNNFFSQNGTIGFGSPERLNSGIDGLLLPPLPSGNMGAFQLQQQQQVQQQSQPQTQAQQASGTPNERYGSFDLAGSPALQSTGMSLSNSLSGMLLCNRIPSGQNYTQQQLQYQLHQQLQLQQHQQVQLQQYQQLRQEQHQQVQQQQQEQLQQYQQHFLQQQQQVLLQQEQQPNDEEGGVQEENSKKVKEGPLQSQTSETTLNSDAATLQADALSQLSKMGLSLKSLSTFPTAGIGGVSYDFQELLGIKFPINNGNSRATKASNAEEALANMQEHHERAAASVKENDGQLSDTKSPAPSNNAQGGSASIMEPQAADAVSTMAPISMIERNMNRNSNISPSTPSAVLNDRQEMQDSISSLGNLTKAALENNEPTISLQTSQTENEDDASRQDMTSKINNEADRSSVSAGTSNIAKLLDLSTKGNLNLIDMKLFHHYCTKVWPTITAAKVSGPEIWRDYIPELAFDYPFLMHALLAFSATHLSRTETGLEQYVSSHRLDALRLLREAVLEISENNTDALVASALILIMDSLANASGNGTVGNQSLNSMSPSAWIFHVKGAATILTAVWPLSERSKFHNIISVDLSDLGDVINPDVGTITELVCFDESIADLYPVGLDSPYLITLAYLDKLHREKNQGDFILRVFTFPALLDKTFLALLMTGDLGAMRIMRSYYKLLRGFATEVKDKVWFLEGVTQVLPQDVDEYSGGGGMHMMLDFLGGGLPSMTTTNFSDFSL
Description: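 Universal 'all 10-mer' protein binding microarrays (Agilent AMADID 015681) probed with GST-tagged S. cerevisiae TFs (full-length or DBD) made by in vitro transcription/translation (PURExpress), about 100-200 nM. Bound TF was detected with fluorescent anti-GST. Each ungapped 8-mer (which stands for itself and its reverse complement) is scored by the PBM enrichment score (E-score), a modified Wilcoxon-Mann-Whitney statistic from -0.5 to +0.5, computed with the Universal PBM Analysis Suite. Scale: above 0.35 generally sequence-specific binding.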

Going from CCGTTTTA to CCGTTTAA, the “PBM E-score” value rises from 0.118 to 0.466.

Going from CTGTTTAA to GCGTTTAA, the “PBM E-score” value rises from 0.0306 to 0.4.

Compared with GCGTTTTA, GCGTTTAC is higher in “PBM E-score” value: 0.206 for the first, 0.372 for the second.

Going from ACGTTTAC to GCGTTTCC, the “PBM E-score” value falls from 0.369 to 0.0493.

First: GGGTTTAC
Second: GGGAGCAA
The “PBM E-score” value of the first is higher: 0.144 for the first, -0.11 for the second.

First: GGCAAGGA
Second: GGCTACTA
The “PBM E-score” value of the first is lower: -0.205 for the first, -0.0652 for the second.

Compared with ACAGTACC, CATCTAGA is higher in “PBM E-score” value: -0.176 for the first, 0.0683 for the second.

First: ACAAGGTA
Second: GAGAGGGA
The “PBM E-score” value of the first is higher: 0.104 for the first, -0.272 for the second.

Compared with ATTATACA, CCTATACA is higher in “PBM E-score” value: 0.0589 for the first, 0.151 for the second.

Going from ACTATACG to ACTATACA, the “PBM E-score” value falls from 0.478 to 0.11.

First: ATTATACG
Second: CCTATACG
The “PBM E-score” value of the first is lower: 0.482 for the first, 0.487 for the second.

Compared with AGTATACT, ACTATACT is lower in “PBM E-score” value: 0.242 for the first, 0.152 for the second.

First: ATTATACC
Second: AGTATATG
The “PBM E-score” value of the first is higher: 0.144 for the first, 0.0175 for the second.

Compared with AGTATACG, CCTATACC is lower in “PBM E-score” value: 0.455 for the first, 0.167 for the second.

Compared with AAAGAATA, AAGGTTAT is lower in “PBM E-score” value: 0.091 for the first, -0.0588 for the second.

First: GCCCCGCC
Second: GGCGCAAC
The “PBM E-score” value of the first is higher: 0.112 for the first, 0.00488 for the second.

Going from CACAGGGA to AGGACACT, the “PBM E-score” value falls from -0.233 to -0.364.

First: CGTTTAAC
Second: GGTTTAAC
The “PBM E-score” value of the first is higher: 0.473 for the first, 0.138 for the second.

Going from CCTTTAAG to AGTTTAAC, the “PBM E-score” value rises from -0.158 to 0.174.

Compared with TGTTTAAA, CGTTTAAA is higher in “PBM E-score” value: 0.0234 for the first, 0.47 for the second.

Compared with AGTTTAAA, CGTTTAAG is higher in “PBM E-score” value: 0.11 for the first, 0.468 for the second.

Compared with AGTTTAAG, AGGATGGG is lower in “PBM E-score” value: 0.0878 for the first, 0.00396 for the second.

First: CAACCTCA
Second: AACTGTGT
The “PBM E-score” value of the first is higher: -0.0655 for the first, -0.137 for the second.

Compared with CCTTAGCA, CCCTTATC is higher in “PBM E-score” value: -0.336 for the first, -0.205 for the second.

Going from AGGTATAC to GTAACCGA, the “PBM E-score” value falls from 0.339 to 0.322.

Compared with CTAACCGC, CTAACCGA is higher in “PBM E-score” value: 0.0621 for the first, 0.37 for the second.

First: CTGCTCTA
Second: ACAATCCT
The “PBM E-score” value of the first is higher: -0.0369 for the first, -0.183 for the second.

Going from CAGGACGG to CGAAGTAG, the “PBM E-score” value rises from -0.164 to 0.00964.

First: ATACGAAT
Second: ATCCGAAC
The “PBM E-score” value of the first is higher: 0.459 for the first, 0.146 for the second.

First: ATACGAAC
Second: GTACGAAA
The “PBM E-score” value of the first is higher: 0.472 for the first, 0.442 for the second.

First: ATTCGAAC
Second: GCACGAAA
The “PBM E-score” value of the first is lower: 0.119 for the first, 0.127 for the second.

Compared with ACACGAAG, GGACGAAA is lower in “PBM E-score” value: 0.211 for the first, -0.0427 for the second.

Compared with ATACGAAG, ACACGAAT is lower in “PBM E-score” value: 0.476 for the first, 0.258 for the second.

Going from AGACGAAT to CTACGAAG, the “PBM E-score” value rises from 0.0524 to 0.316.

First: CATCGATC
Second: ATAGATTC
The “PBM E-score” value of the first is higher: -0.0852 for the first, -0.12 for the second.

First: GGCATAAC
Second: ACCGATCC
The “PBM E-score” value of the first is lower: -0.0916 for the first, -0.0521 for the second.

First: ATACTCAT
Second: GTGGGCTA
The “PBM E-score” value of the first is higher: -0.111 for the first, -0.128 for the second.

Compared with ATACGTAT, ATACGTAA is lower in “PBM E-score” value: 0.372 for the first, 0.334 for the second.

Going from AGACGAAA to ATACGAAA, the “PBM E-score” value rises from 0.196 to 0.47.

Going from GTACGAAC to TTACGAAA, the “PBM E-score” value falls from 0.467 to 0.41.

Going from GGACGAAC to CTACGAAC, the “PBM E-score” value rises from 0.0508 to 0.333.

First: ACACGAAA
Second: CTACGAAA
The “PBM E-score” value of the first is lower: 0.197 for the first, 0.272 for the second.

Compared with TCACGAAA, ATACGTAC is higher in “PBM E-score” value: -0.0654 for the first, 0.339 for the second.
